Holding throughout (test): NCI-60 one-dose screen, 48 h (100 = growth as untreated, 0 = no growth, -100 = all killed)
The subject of one assay is EKVX NSCLC. The following applies: 10 µM unless noted.
A further assay deals with SN12C renal. The conditions noted are these: 10 µM unless noted.
Another assay deals with UO-31 renal. The conditions noted are these: 10 µM unless noted.
Another assay deals with TK-10 renal. The conditions noted are these: 10 µM unless noted.
The subject of a further assay is ACHN renal. The following applies: 10 µM unless noted.
The next assay relates to CAKI-1 renal. The conditions noted are these: 10 µM.
The next assay concerns CCRF-CEM leukemia. The following applies: 10 µM unless noted.
Another assay has as its system MOLT-4 leukemia. The conditions noted are these: 10 µM unless noted.
The test system of another assay is SR leukemia. The conditions noted are these: 10 µM unless noted.
For the next assay, the system named is RPMI-8226 leukemia. The conditions noted are these: 10 µM unless noted.
Another assay deals with OVCAR-8 ovarian. The following applies: 10 µM unless noted.
Another assay has as its system OVCAR-5 ovarian. The following applies: 10 µM unless noted.
In another assay the test system is OVCAR-4 ovarian. The following applies: 10 µM unless noted.
The next assay deals with SK-OV-3 ovarian. The conditions noted are these: 10 µM unless noted.
A further assay concerns IGROV1 ovarian. The conditions noted are these: 10 µM unless noted.
In the next assay the test system is HS 578T breast. The conditions noted are these: 10 µM unless noted.
The subject of the next assay is NCI/ADR-RES ovarian. The following applies: 10 µM unless noted.
The subject of the next assay is A498 renal. The following applies: 10 µM unless noted.

About 83,000 compounds went through this panel and 20% of them were active in at least one assay; those are over-represented in the sample as a whole.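 In brief: 96-well plates, 48 h treatment, single concentration, percent growth endpoint.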 A number with no mark means an inactive call. Calls of active or inactive are those of the source. The calls were made as follows: active = growth percent below 10; inactive = the rest.

On to `C=CCn1c(SCC(=O)c2ccc(OC)cc2)nnc1-c1ccc(OC)cc1`, for which the growth with EKVX NSCLC was 96.4%; in the assay on SN12C renal, 97.6%; in the assay with UO-31 renal, 92.1%; in the assay on TK-10 renal, 105%; in the assay with ACHN renal, 104%; with CAKI-1 renal it was 88.3%. Moreover, the growth was 107% in the assay with CCRF-CEM leukemia; 96.1% in the assay with MOLT-4 leukemia; 96.1% in the assay with SR leukemia; 98.4% in the assay with RPMI-8226 leukemia; 99.9% in the assay on OVCAR-8 ovarian; 96.7% in the assay on OVCAR-5 ovarian. Further, the growth in the assay on OVCAR-4 ovarian was 98%; in the assay with SK-OV-3 ovarian, 105%; with IGROV1 ovarian, 103%; in the assay on HS 578T breast, 103%; in the assay on NCI/ADR-RES ovarian, 94.9%.
In the case of `C[C@@H]1C[C@H]2C(=O)OCC(NC(=O)[C@H](Cc3cc(F)cc(F)c3)NC(=O)Nc3ccc(Cl)cc3F)C(=O)N3CCC[C@H]3C(=O)N3CCCC[C@H]3C(=O)N[C@@H](C)C(=O)N2C1` (stereo partly drawn), the growth is 27.7% with EKVX NSCLC; 18.2% in the assay on SN12C renal; 30% in the assay on UO-31 renal; 52.8% in the assay on TK-10 renal; 26% in the assay with ACHN renal; 21.5% in the assay with CAKI-1 renal. In addition, the growth is 31.3% in the assay with CCRF-CEM leukemia; 33.2% in the assay with MOLT-4 leukemia; 21.8% with SR leukemia; 12.8% with RPMI-8226 leukemia; 20% in the assay on OVCAR-8 ovarian; 31.9% with OVCAR-5 ovarian. In addition, the growth in the assay on OVCAR-4 ovarian was 23.6%; in the assay on SK-OV-3 ovarian, 27.5%; with IGROV1 ovarian, 40.5%; in the assay on HS 578T breast, 32.7%; in the assay on NCI/ADR-RES ovarian, 24%.
As to `COc1cnc2c(c1)C(=O)c1c-2n(CCCn2ccnc2)c(=O)c2cc(OC)c(OC)cc12`, the growth with EKVX NSCLC is -9.94% (active); in the assay on SN12C renal, 3.73% (active); in the assay on UO-31 renal, -91.4% (active); with TK-10 renal, -91.4% (active); in the assay on ACHN renal, -36.1% (active); in the assay with CAKI-1 renal it was 9.33% (active). Besides, the growth in the assay on A498 renal was 17.8%; with CCRF-CEM leukemia it was -2.01% (active); in the assay with RPMI-8226 leukemia, -26.7% (active); with OVCAR-8 ovarian, -93.9% (active); in the assay on OVCAR-5 ovarian, -40.7% (active); in the assay with OVCAR-4 ovarian, -18.3% (active). The growth in the assay on SK-OV-3 ovarian was -31.8% (active); in the assay on IGROV1 ovarian, -20.6% (active); in the assay on HS 578T breast, 57.1%; in the assay on NCI/ADR-RES ovarian, 1.35% (active).
On to `C=CCn1c(SCC(=O)Nc2cccc(C(=O)/C=C/c3cc(OC)c(OC)c(OC)c3)c2)nc2ccccc2c1=O`, for which the growth with EKVX NSCLC was 78.2%; in the assay on SN12C renal, 41%; in the assay on UO-31 renal it was 49%; in the assay on TK-10 renal, 112%; in the assay on ACHN renal, 45.7%; with CAKI-1 renal it was 44.2%. Moreover, the growth is 75.6% with A498 renal; 9.12% (active) with CCRF-CEM leukemia; -9.52% (active) with RPMI-8226 leukemia; -14.7% (active) in the assay on OVCAR-8 ovarian; 17.4% in the assay with OVCAR-5 ovarian; 66.5% in the assay on OVCAR-4 ovarian. The growth in the assay with SK-OV-3 ovarian was 132%; in the assay with IGROV1 ovarian, 49.3%; in the assay on HS 578T breast, 82%; in the assay on NCI/ADR-RES ovarian, 27.1%.
Regarding `O=C1c2c(c3c4ccc(Br)cc4oc3c3[nH]c4ccccc4c23)C(=O)N1CCO`, the growth was 53.7% in the assay on EKVX NSCLC; 34% in the assay with SN12C renal; 25.6% in the assay on UO-31 renal; 107% in the assay on TK-10 renal; 12% in the assay with ACHN renal; 23.6% in the assay on CAKI-1 renal. For the same molecule, the growth with A498 renal was 52.4%; in the assay on CCRF-CEM leukemia, 21.7%; in the assay on RPMI-8226 leukemia, 43.3%; with OVCAR-8 ovarian, 50.4%; in the assay with OVCAR-5 ovarian, 69.9%; in the assay on OVCAR-4 ovarian it was 89.7%. Also, the growth in the assay with SK-OV-3 ovarian was 37.4%; in the assay with IGROV1 ovarian it was 43.4%; with HS 578T breast, 88.5%; in the assay on NCI/ADR-RES ovarian, 44.7%.
Consider `CCc1ccc(NC(=O)N[C@@H](Cc2cccc(F)c2)C(=O)N[C@@H]2C(=O)N3CCC[C@H]3C(=O)N3CCCC[C@H]3C(=O)N[C@@H](CO)C(=O)N3C[C@H](C)C[C@H]3C(=O)O[C@H]2C)c(F)c1`, for which the growth in the assay on EKVX NSCLC was 34%; in the assay with SN12C renal it was 20.3%; with UO-31 renal, 29.4%; in the assay with TK-10 renal, 61.1%; in the assay on ACHN renal, 32.2%; with CAKI-1 renal, 17.5%. The growth is 37.7% with CCRF-CEM leukemia; 39.3% with MOLT-4 leukemia; 31.4% with SR leukemia; 20.3% in the assay on RPMI-8226 leukemia; 20.9% in the assay with OVCAR-8 ovarian; 36.4% in the assay on OVCAR-5 ovarian. For the same molecule, the growth in the assay with OVCAR-4 ovarian was 24.6%; with SK-OV-3 ovarian, 21.8%; with IGROV1 ovarian, 39.5%; in the assay on HS 578T breast it was 35.5%; in the assay with NCI/ADR-RES ovarian, 60.6%.
Turning to `COc1ccc(-c2nc3cc(Cl)c(Cl)cc3n2CC(=O)N=Nc2c(O)[nH]c3ccc(Br)cc23)cc1`, the growth in the assay with EKVX NSCLC is 4.81% (active); in the assay on SN12C renal it was -20.1% (active); in the assay on UO-31 renal, -34.9% (active); in the assay on TK-10 renal it was 6.26% (active); with ACHN renal, -83% (active); in the assay with CAKI-1 renal, -76.8% (active). Moreover, the growth in the assay on CCRF-CEM leukemia was 39%; in the assay with MOLT-4 leukemia, 36.4%; with SR leukemia, 36.4%; in the assay on RPMI-8226 leukemia, 31.8%; in the assay on OVCAR-8 ovarian it was 12%; in the assay with OVCAR-5 ovarian it was -5.99% (active). Moreover, the growth in the assay with OVCAR-4 ovarian was -43.9% (active); with SK-OV-3 ovarian, 13.5%; with IGROV1 ovarian, -37.9% (active); in the assay with HS 578T breast it was -8.55% (active); in the assay on NCI/ADR-RES ovarian, -1.87% (active).
Consider `COc1ccc([C@H]2[C@H](O)C(=O)N2c2cc(OC)c(OC)c(OC)c2)cc1O`, for which the growth in the assay on EKVX NSCLC is 51.2%; with SN12C renal it was 24.6%; with UO-31 renal it was 32.6%; in the assay with TK-10 renal it was 81.1%; in the assay with ACHN renal, 28.1%; with CAKI-1 renal it was 28.9%. Also, the growth in the assay with A498 renal is -16% (active); in the assay on CCRF-CEM leukemia, 16.1%; in the assay on RPMI-8226 leukemia, 16.5%; with OVCAR-8 ovarian it was -11.5% (active); in the assay on OVCAR-5 ovarian, 30.1%; in the assay with OVCAR-4 ovarian, 70.3%. Besides, the growth was 21.4% in the assay with SK-OV-3 ovarian, 26.7% in the assay on IGROV1 ovarian, 5.02% (active) with HS 578T breast and 18.6% with NCI/ADR-RES ovarian.
For `O=c1cc(-c2ccccc2)nc2sc(-c3c[nH]c4ccc(F)cc34)nn12`, the growth in the assay on EKVX NSCLC was 52%; in the assay with SN12C renal, 56.6%; in the assay on UO-31 renal, 20.3%; in the assay with TK-10 renal, 50.9%; in the assay on ACHN renal it was 30%; with CAKI-1 renal, 60.5%. Besides, the growth in the assay with A498 renal was 88.8%; in the assay on CCRF-CEM leukemia it was 88.4%; in the assay on RPMI-8226 leukemia it was 71.9%; with OVCAR-8 ovarian, 62%; in the assay with OVCAR-5 ovarian, 77.2%; in the assay with OVCAR-4 ovarian, -14.1% (active). The growth with SK-OV-3 ovarian was 56.6%; in the assay on IGROV1 ovarian, 85.4%; in the assay on HS 578T breast, -4.32% (active); with NCI/ADR-RES ovarian it was 60.6%.

Source of the values: PubChem BioAssay (NCI).
